Target: T1, Phosphorylase b kinase gamma catalytic chain, liver/testis isoform (Homo sapiens) (UniProt P15735)
T1 sequence (whole entry): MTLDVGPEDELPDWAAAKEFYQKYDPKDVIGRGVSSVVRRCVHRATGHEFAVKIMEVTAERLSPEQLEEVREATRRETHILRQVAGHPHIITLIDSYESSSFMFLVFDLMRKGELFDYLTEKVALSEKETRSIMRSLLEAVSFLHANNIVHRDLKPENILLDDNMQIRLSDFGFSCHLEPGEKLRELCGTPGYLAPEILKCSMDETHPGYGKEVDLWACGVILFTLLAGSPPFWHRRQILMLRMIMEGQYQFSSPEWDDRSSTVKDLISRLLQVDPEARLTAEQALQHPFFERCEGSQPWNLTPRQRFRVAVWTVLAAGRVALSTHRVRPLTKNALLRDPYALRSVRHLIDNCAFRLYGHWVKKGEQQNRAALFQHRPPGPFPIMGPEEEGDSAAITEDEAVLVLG
Conditions: at 0.1 µM

SMILES | inhibition [%]
COc1cc(C=NNc2ncnc3c2cnn3Cc2ccccc2)ccc1O | -7.11
CCn1c(-c2nonc2N)nc2c(C#CCN)ncc(OCCCN)c21 | -1.7
CCn1c(-c2nonc2N)nc2c(C#CC(C)(C)O)nc(O[C@@H](CN)c3ccccc3)cc21 | -3.09
NS(=O)(=O)c1ccc(N/C=C2\C(=O)Nc3ccc4ncsc4c32)cc1 | 7.45
NC(=O)c1sc(-n2cnc3cc(C(F)(F)F)ccc32)cc1OCc1ccccc1Br | 2.5
Cc1cc(-c2ccco2)cc(C)c1/C=C/c1cncc(-c2nn[nH]n2)c1 | 1.33
Nc1nonc1-c1nc2cnccc2n1C1CCCCC1 | -4.48
COc1cccc(-n2ncc3c(N/N=C/c4ccncc4)ncnc32)c1 | 5.48
COc1cc2c(cc1Nc1nc(Nc3ccsc3C(N)=O)c3cc[nH]c3n1)N(C(=O)CN(C)C)CCC2 | -0.5
CCn1c(-c2nonc2N)nc2c(C#CC(C)(C)O)ncc(OC[C@@H]3CCCN3)c21 | 1.45
CCn1c(-c2nonc2N)nc2c(C#CC(C)(C)O)ncc(OCC3CCNCC3)c21 | 4.03
COc1cccc(COc2cc(-n3cnc4ccccc43)sc2C(N)=O)c1 | 1.62
Fc1ccc(-c2ncn(C3CCNCC3)c2-c2ccnc(Oc3ccccc3)n2)cc1 | 1.69
NS(=O)(=O)c1ccc(-c2ccc3c(NC(=O)C4CC4)n[nH]c3c2)cc1 | 2.77

Target: T1, Phosphorylase b kinase gamma catalytic chain, liver/testis isoform (Homo sapiens)
Conditions: at 1 µM

SMILES | inhibition [%]
COc1cc(C=NNc2ncnc3c2cnn3Cc2ccccc2)ccc1O | -6.49
CCn1c(-c2nonc2N)nc2c(C#CCN)ncc(OCCCN)c21 | 4.75
CCn1c(-c2nonc2N)nc2c(C#CC(C)(C)O)nc(O[C@@H](CN)c3ccccc3)cc21 | -0.93
NS(=O)(=O)c1ccc(N/C=C2\C(=O)Nc3ccc4ncsc4c32)cc1 | 19.8
NC(=O)c1sc(-n2cnc3cc(C(F)(F)F)ccc32)cc1OCc1ccccc1Br | 3.01
Cc1cc(-c2ccco2)cc(C)c1/C=C/c1cncc(-c2nn[nH]n2)c1 | 1.22
Nc1nonc1-c1nc2cnccc2n1C1CCCCC1 | -2.24
COc1cccc(-n2ncc3c(N/N=C/c4ccncc4)ncnc32)c1 | 7.43
COc1cc2c(cc1Nc1nc(Nc3ccsc3C(N)=O)c3cc[nH]c3n1)N(C(=O)CN(C)C)CCC2 | -0.53
CCn1c(-c2nonc2N)nc2c(C#CC(C)(C)O)ncc(OC[C@@H]3CCCN3)c21 | 1.65
CCn1c(-c2nonc2N)nc2c(C#CC(C)(C)O)ncc(OCC3CCNCC3)c21 | 6.94
COc1cccc(COc2cc(-n3cnc4ccccc43)sc2C(N)=O)c1 | 0.45
Fc1ccc(-c2ncn(C3CCNCC3)c2-c2ccnc(Oc3ccccc3)n2)cc1 | 1.14
NS(=O)(=O)c1ccc(-c2ccc3c(NC(=O)C4CC4)n[nH]c3c2)cc1 | 0

Target: Serine/threonine-protein kinase pim-1 (Homo sapiens) (UniProt P11309)
Conditions: at 0.1 µM

Chain of Serine/threonine-protein kinase pim-1 (Homo sapiens) (P11309 whole entry, looked up): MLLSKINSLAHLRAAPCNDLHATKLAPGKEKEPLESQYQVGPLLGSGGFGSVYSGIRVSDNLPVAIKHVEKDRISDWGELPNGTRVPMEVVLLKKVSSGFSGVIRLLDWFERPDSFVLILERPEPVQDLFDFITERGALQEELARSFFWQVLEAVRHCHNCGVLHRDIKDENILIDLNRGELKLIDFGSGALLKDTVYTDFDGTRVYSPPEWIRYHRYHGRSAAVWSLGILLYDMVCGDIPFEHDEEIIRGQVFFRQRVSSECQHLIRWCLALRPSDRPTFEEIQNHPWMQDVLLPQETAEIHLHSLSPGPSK

SMILES | inhibition [%]
COc1cc(C=NNc2ncnc3c2cnn3Cc2ccccc2)ccc1O | -0.98
CCn1c(-c2nonc2N)nc2c(C#CCN)ncc(OCCCN)c21 | 4.76
CCn1c(-c2nonc2N)nc2c(C#CC(C)(C)O)nc(O[C@@H](CN)c3ccccc3)cc21 | 4.64
NS(=O)(=O)c1ccc(N/C=C2\C(=O)Nc3ccc4ncsc4c32)cc1 | 1.16
NC(=O)c1sc(-n2cnc3cc(C(F)(F)F)ccc32)cc1OCc1ccccc1Br | 1.18
Cc1cc(-c2ccco2)cc(C)c1/C=C/c1cncc(-c2nn[nH]n2)c1 | 0.14
Nc1nonc1-c1nc2cnccc2n1C1CCCCC1 | 29.8
COc1cccc(-n2ncc3c(N/N=C/c4ccncc4)ncnc32)c1 | 1.36
COc1cc2c(cc1Nc1nc(Nc3ccsc3C(N)=O)c3cc[nH]c3n1)N(C(=O)CN(C)C)CCC2 | 31.3
CCn1c(-c2nonc2N)nc2c(C#CC(C)(C)O)ncc(OC[C@@H]3CCCN3)c21 | 1.6
CCn1c(-c2nonc2N)nc2c(C#CC(C)(C)O)ncc(OCC3CCNCC3)c21 | 2.14
COc1cccc(COc2cc(-n3cnc4ccccc43)sc2C(N)=O)c1 | 0.5
Fc1ccc(-c2ncn(C3CCNCC3)c2-c2ccnc(Oc3ccccc3)n2)cc1 | -1.15
NS(=O)(=O)c1ccc(-c2ccc3c(NC(=O)C4CC4)n[nH]c3c2)cc1 | 1.16

Target: Serine/threonine-protein kinase pim-1 (Homo sapiens) (UniProt P11309)
Conditions: at 1 µM

SMILES | inhibition [%]
COc1cc(C=NNc2ncnc3c2cnn3Cc2ccccc2)ccc1O | 1.73
CCn1c(-c2nonc2N)nc2c(C#CCN)ncc(OCCCN)c21 | 36
CCn1c(-c2nonc2N)nc2c(C#CC(C)(C)O)nc(O[C@@H](CN)c3ccccc3)cc21 | 35.2
NS(=O)(=O)c1ccc(N/C=C2\C(=O)Nc3ccc4ncsc4c32)cc1 | 4.82
NC(=O)c1sc(-n2cnc3cc(C(F)(F)F)ccc32)cc1OCc1ccccc1Br | 1.5
Cc1cc(-c2ccco2)cc(C)c1/C=C/c1cncc(-c2nn[nH]n2)c1 | 1.06
Nc1nonc1-c1nc2cnccc2n1C1CCCCC1 | 79.2
COc1cccc(-n2ncc3c(N/N=C/c4ccncc4)ncnc32)c1 | 3.36
COc1cc2c(cc1Nc1nc(Nc3ccsc3C(N)=O)c3cc[nH]c3n1)N(C(=O)CN(C)C)CCC2 | 79.8
CCn1c(-c2nonc2N)nc2c(C#CC(C)(C)O)ncc(OC[C@@H]3CCCN3)c21 | 7.63
CCn1c(-c2nonc2N)nc2c(C#CC(C)(C)O)ncc(OCC3CCNCC3)c21 | 17.3
COc1cccc(COc2cc(-n3cnc4ccccc43)sc2C(N)=O)c1 | 0.84
Fc1ccc(-c2ncn(C3CCNCC3)c2-c2ccnc(Oc3ccccc3)n2)cc1 | -0.11
NS(=O)(=O)c1ccc(-c2ccc3c(NC(=O)C4CC4)n[nH]c3c2)cc1 | 0.95

— ChEMBL document CHEMBL1961873, “Compounds: GSK PKIS; Assays: Nanosyn kinase panel” (2012)
